# According to PubChem BioAssay (NCATS):
# Several values for one entry are separate records, joined by “and”; a condition that tells them apart may be missing. Equal values may be shown once. Records with an inconclusive call do not appear. A call without a number means that no potency is given here. A number with no mark means an inactive call. Activity calls are given as the source filed them. The call rests on the fitted dose curve; in most records, active means well fitted curve in the direction sought with a large enough effect; inconclusive means small, poorly fitted or top-dose-only effect, or another doubt; inactive means no such curve, though single readings can be large; an effect the other way counts as inactive or inconclusive.
# How the values were obtained:
# TAB113 = assay: qHTS profiling for inhibitors of Plasmodium falciparum proliferation (AID 504749); further: nearly all actives have a fitted effect of over 60% in size; conditions: P. falciparum in erythrocytes, SYBR Green DNA, 72 h; series mostly up to 28.7 µM
# Procedure, shortened: (§1)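 Quantitative HTS: compounds pinned into medium, infected erythrocytes added (0.3% parasitemia, 2.5% hematocrit), 72 h culture at 37 C under 5% CO2. Saponin/Triton lysis with SYBR Green I, overnight RT, then fluorescence read.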
# CRL-7250 [1] = assay: Cytotoxic Profiling of Annotated Libraries Using Quantitative High-Throughput Screening (AID 1296008); conditions: Five cell lines viability, CellTiter-Glo ATP luminescence, 48-72 h; max response: hits give low values; further: nearly all actives have a fitted effect of over 60% in size; further: potency means the concentration at half of the fitted maximal effect
# Procedure, shortened: (§2)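 Compounds were pin-transferred onto cells and incubated 48 or 72 hr at 37 degree Celsius, 95% humidity. CellTiter-Glo was added, plates sat 10 min at room temperature, then ATP-coupled luminescence was imaged as the viability read-out.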
# HaCat [2] = assay: as above; conditions: Five cell lines viability, CellTiter-Glo ATP luminescence, 48-72 h; max response: hits give low values
# Procedure, shortened: as §2
# KB-3-1 = assay: as above; conditions: Five cell lines viability, CellTiter-Glo ATP luminescence, 48-72 h; max response: hits give low values
# Procedure, shortened: as §2
# NIH3T3 [3] = assay: as above; conditions: Five cell lines viability, CellTiter-Glo ATP luminescence, 48-72 h; max response: hits give low values
# Procedure, shortened: as §2
# HACAT [4] = assay: qHTS assay to identify novel small-molecules to repurpose for Merkel cell carcinoma treatment (AID 1296009); conditions: MCC and control cell lines, CellTiter-Glo viability, 72 h; at 44.8 µM (top of the series) unless noted; further: nearly all actives have a fitted effect of over 60% in size; further: potency means the concentration at half of the fitted maximal effect
# Procedure, shortened: (§3)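 Viability readout: ATP luminescence (CellTiter-Glo) after 72 hr drug exposure at 37 degree celsius. Dose-response format was 8 points for NPC and 11 points for MIPE; data normalized to in-plate controls.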
# HEK293T = assay: as above; conditions: MCC and control cell lines, CellTiter-Glo viability, 72 h; at 44.8 µM (top of the series) unless noted
# Procedure, shortened: as §3
# MCC-13 = assay: as above; conditions: MCC and control cell lines, CellTiter-Glo viability, 72 h; series mostly up to 46 µM
# Procedure, shortened: as §3
# MCC-26 = assay: as above; conditions: MCC and control cell lines, CellTiter-Glo viability, 72 h; series mostly up to 46 µM
# Procedure, shortened: as §3
# MKL-1 = assay: as above; conditions: MCC and control cell lines, CellTiter-Glo viability, 72 h; series mostly up to 46 µM
# Procedure, shortened: as §3
# MKL-2 = assay: as above; conditions: MCC and control cell lines, CellTiter-Glo viability, 72 h; series mostly up to 46 µM
# Procedure, shortened: as §3
# UISO = assay: as above; conditions: MCC and control cell lines, CellTiter-Glo viability, 72 h; series mostly up to 46 µM
# Procedure, shortened: as §3
# WaGa = assay: as above; conditions: MCC and control cell lines, CellTiter-Glo viability, 72 h; series mostly up to 46 µM
# Procedure, shortened: as §3
# W2 = assay: qHTS profiling for inhibitors of Plasmodium falciparum proliferation (AID 504749); further: nearly all actives have a fitted effect of over 60% in size; conditions: P. falciparum in erythrocytes, SYBR Green DNA, 72 h; series mostly up to 28.7 µM
# Procedure, shortened: as §1
# NIH3T3 [5] = assay: qHTS assay to identify novel small-molecules to repurpose for Merkel cell carcinoma treatment (AID 1296009); conditions: MCC and control cell lines, CellTiter-Glo viability, 72 h; at 44.8 µM (top of the series) unless noted; further: nearly all actives have a fitted effect of over 60% in size; further: potency means the concentration at half of the fitted maximal effect
# Procedure, shortened: as §3
# C33A = assay: Primary qHTS to identify gynecologic anti-cancer compounds using libraries of approved drugs and bioactive compounds (AID 1345084); conditions: Gynecologic cancer cell panel viability, ATPlite luminescence, 48 h; series mostly up to 57.5 µM; further: nearly all actives have a fitted effect of over 55% in size
# Procedure, shortened: (§4)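 Cells, 1,000 per well, were allowed to settle for 16 h at 37 C before compound addition. Five concentrations were tested for 48 h, and viability was read by ATPlite luminescence after 15 min at room temperature.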
# CAOV3 = assay: as above; conditions: Gynecologic cancer cell panel viability, ATPlite luminescence, 48 h; series mostly up to 57.5 µM
# Procedure, shortened: as §4
# HEK293 = assay: Cytotoxic Profiling of Annotated Libraries Using Quantitative High-Throughput Screening (AID 1296008); conditions: Five cell lines viability, CellTiter-Glo ATP luminescence, 48-72 h; max response: hits give low values; further: nearly all actives have a fitted effect of over 60% in size; further: potency means the concentration at half of the fitted maximal effect
# Procedure, shortened: as §2
# CRL-7250 [6] = assay: qHTS assay to identify novel small-molecules to repurpose for Merkel cell carcinoma treatment (AID 1296009); conditions: MCC and control cell lines, CellTiter-Glo viability, 72 h; at 44.8 µM (top of the series) unless noted; further: nearly all actives have a fitted effect of over 60% in size; further: potency means the concentration at half of the fitted maximal effect
# Procedure, shortened: as §3
compound,measurement,setting,value
CN(C)[C@@H]1C(=O)C(C(N)=O)=C(O)[C@@]2(O)C(=O)C3=C(O)c4c(O)cccc4[C@@](C)(O)[C@H]3[C@H](O)[C@@H]12,Potency,TAB113,inactive
same,max response,CRL-7250 [1],-1.31%
same,outcome,HaCat [2],inactive
same,max response,KB-3-1,-7.87% and 0.265% and -1.24%
same,max response,NIH3T3 [3],4.97%
same,outcome,HACAT [4],inactive
same,outcome,HEK293T,inactive
same,Potency,MCC-13,inactive
same,Potency,MCC-26,inactive
same,Potency,MKL-1,inactive
same,Potency,MKL-2,inactive
same,Potency,UISO,inactive
same,Potency,WaGa,inactive
CC[N+]1(CCOC(=O)C(O)(c2ccccc2)c2ccccc2)CCCCC1,Potency,TAB113,inactive
same,Potency,W2,inactive
same,max response,CRL-7250 [1],-4.52%
same,outcome,HaCat [2],inactive
same,max response,KB-3-1,1.27%
same,outcome,NIH3T3 [3],inactive
same,outcome,HACAT [4],inactive
same,outcome,HEK293T,inactive
same,Potency,MCC-13,inactive
same,Potency,MCC-26,inactive
same,Potency,MKL-1,inactive
same,Potency,MKL-2,inactive
same,outcome,NIH3T3 [5],inactive
same,Potency,UISO,inactive
same,Potency,WaGa,inactive
same,Potency,C33A,inactive
same,Potency,CAOV3,inactive
CC(C)N(CCNC(=O)CN1CCCC1=O)C(C)C,max response,CRL-7250 [1],4.66% and -0.977%
same,max response,HaCat [2],-6.79% and -2.04%
same,max response,KB-3-1,-4.8%
same,outcome,KB-3-1,inactive
same,max response,NIH3T3 [3],2.3%
same,outcome,NIH3T3 [3],inactive
same,Potency,MCC-13,inactive
same,Potency,MCC-26,inactive
same,Potency,MKL-1,inactive
same,Potency,MKL-2,inactive
same,outcome,NIH3T3 [5],inactive
same,Potency,UISO,inactive
same,Potency,WaGa,inactive
same,Potency,C33A,inactive
same,Potency,CAOV3,inactive
S=C(SSC(=S)N1CCCCC1)N1CCCCC1,max response,CRL-7250 [1],-1.9%
same,Potency,HEK293,944 nM (active)
same,max response,KB-3-1,-9.18%
same,Potency,MCC-13,168 nM (active)
same,Potency,MCC-26,133 nM (active)
same,Potency,MKL-1,133 nM (active)
same,Potency,MKL-2,94.4 nM (active)
same,Potency,UISO,94.4 nM (active)
C[C@H]1CCCC=CC2C[C@H](O)C[C@@H]2[C@H](O)C=CC(=O)O1 (some centres not stated),max response,CRL-7250 [1],-95.9%
same,max response,HaCat [2],-111%
same,Potency,KB-3-1,1 nM (active)
same,Potency,NIH3T3 [3],1050 nM (active)
same,Potency,MCC-13,inactive
same,Potency,MCC-26,inactive
same,Potency,MKL-1,inactive
same,Potency,MKL-2,inactive
same,Potency,UISO,inactive
same,Potency,WaGa,inactive
CCOP(=O)(NC(C)C)Oc1ccc(SC)c(C)c1 (configuration not stated),max response,CRL-7250 [1],-0.0778%
same,outcome,HaCat [2],inactive
same,max response,KB-3-1,-7.33%
same,max response,NIH3T3 [3],-4.93%
same,outcome,HACAT [4],inactive [at 92 µM]
same,Potency,MCC-13,inactive
same,Potency,MCC-26,inactive
same,Potency,MKL-1,inactive
same,Potency,MKL-2,inactive
same,Potency,UISO,inactive
same,Potency,C33A,inactive
Nc1ccc(Cl)cc1,max response,CRL-7250 [1],-5.83%
same,max response,HaCat [2],-11.6%
same,max response,KB-3-1,-17.1%
same,max response,NIH3T3 [3],2.51%
same,Potency,MCC-13,inactive
same,Potency,MCC-26,inactive
same,Potency,MKL-1,inactive
same,Potency,MKL-2,inactive
same,Potency,UISO,inactive
same,Potency,WaGa,inactive
same,Potency,C33A,inactive
CC(O)CN1CCN(CC(=O)[O-])CCN(CC(=O)[O-])CCN(CC(=O)[O-])CC1.[Gd+3] (configuration not stated),outcome,CRL-7250 [1],inactive
same,max response,HaCat [2],-14.5%
same,max response,KB-3-1,-2.15% and -0.0896%
same,max response,NIH3T3 [3],-1.05%
same,outcome,CRL-7250 [6],inactive
same,Potency,MCC-13,inactive
same,Potency,MKL-1,inactive
same,Potency,MKL-2,inactive
same,Potency,UISO,inactive
same,Potency,WaGa,inactive
same,Potency,C33A,inactive
same,Potency,CAOV3,inactive
O=[N+]([O-])/N=C1\NCCN1Cc1ccc(Cl)nc1,max response,CRL-7250 [1],-0.312%
same,max response,HaCat [2],-1.41%
same,max response,KB-3-1,6.99% and -6.61%
same,max response,NIH3T3 [3],-2.1%
same,outcome,HEK293T,inactive
same,Potency,MCC-13,inactive
same,Potency,MCC-26,inactive
same,Potency,MKL-1,inactive
same,Potency,MKL-2,inactive
same,Potency,UISO,inactive
same,Potency,WaGa,inactive
same,Potency,C33A,inactive
C[C@@H]1CC[C@@]2(OC1)O[C@H]1C[C@H]3[C@@H]4CC=C5C[C@@H](O[C@@H]6O[C@H](CO)[C@@H](O[C@@H]7O[C@@H](C)[C@H](O)[C@@H](O)[C@@H]7O)[C@H](O)[C@@H]6O[C@@H]6O[C@@H](C)[C@H](O)[C@@H](O)[C@@H]6O)CC[C@]5(C)[C@@H]4CC[C@]3(C)[C@@H]1[C@H]2C,Potency,CRL-7250 [1],9350 nM (active)
same,Potency,HEK293,3720 nM (active)
same,Potency,KB-3-1,8330 nM (active)
same,Potency,NIH3T3 [3],13200 nM (active)
same,Potency,MCC-26,10500 nM (active)
same,Potency,MKL-2,6620 nM (active)
CC(C)(O)C=CC(=O)[C@](C)(O)[C@H]1[C@H](O)C[C@]2(C)[C@@H]3CC=C4[C@@H](C=C(O)C(=O)C4(C)C)[C@]3(C)C(=O)C[C@@]12C,Potency,CRL-7250 [1],418 nM (active)
same,Potency,HEK293,1870 nM (active)
same,Potency,KB-3-1,132 nM (active)
same,Potency,NIH3T3 [3],2960 nM (active)
same,Potency,MCC-13,264 nM (active)
same,Potency,MKL-1,66.2 nM (active)
same,Potency,MKL-2,37.2 nM (active)
same,Potency,UISO,166 nM (active)
same,Potency,WaGa,93.5 nM (active)
COc1ccc(CC2NCCc3cc(OC)c(OC)cc32)cc1OC (configuration not stated),max response,CRL-7250 [1],-3.56%
same,outcome,HaCat [2],inactive
same,max response,KB-3-1,-3.69%
same,max response,NIH3T3 [3],-2.7%
same,outcome,HACAT [4],inactive
same,Potency,MCC-13,inactive
same,Potency,MKL-1,inactive
same,Potency,MKL-2,inactive
same,Potency,UISO,inactive
same,Potency,WaGa,inactive
CC[C@H]1C=CC=CC[C@@H](C)[C@H](O)[C@@](C)(O)C(=O)[C@@H](C)[C@H](O)[C@@H](C)C(=O)[C@@H](C)[C@H](O)[C@@H](C)C=CC(=O)O[C@@H]2[C@@H](C)[C@H](CC1)O[C@]1(CC[C@H](C)[C@H](C[C@@H](C)O)O1)[C@H]2C,Potency,CRL-7250 [1],18700 nM (active)
same,Potency,HEK293,332 nM (active)
same,Potency,KB-3-1,372 nM (active)
same,Potency,NIH3T3 [3],16600 nM (active)
same,Potency,MKL-1,296 nM (active)
same,Potency,MKL-2,93.5 nM (active)
same,Potency,UISO,1660 nM (active)
same,Potency,WaGa,662 nM (active)
C[C@]12Cc3cn[nH]c3C[C@@H]1CC[C@@H]1[C@H]2CC[C@@]2(C)[C@H]1CC[C@]2(C)O,max response,CRL-7250 [1],3.97%
same,outcome,HaCat [2],inactive
same,max response,KB-3-1,-0.691%
same,max response,NIH3T3 [3],-12.4%
same,outcome,HACAT [4],inactive
same,Potency,MCC-13,inactive
same,Potency,MKL-1,inactive
same,Potency,MKL-2,inactive
same,Potency,UISO,inactive
same,Potency,WaGa,inactive
Cc1c(C(=O)c2cccc3ccccc23)c2cccc3c2n1[C@H](CN1CCOCC1)CO3,Potency,CRL-7250 [1],20900 nM (active)
same,Potency,HEK293,18700 nM (active)
same,Potency,KB-3-1,13200 nM (active)
same,Potency,MKL-1,23500 nM (active)
same,Potency,MKL-2,23500 nM (active)
